# In PubChem BioAssay AID781 (Emory University Molecular Libraries Screening Center, 2007):
# Out of some 220,000 compounds screened, about 1,600 (0.73%) were called active. The sample holds actives, similar compounds and a random draw of the others, so the mix is not that of the screen. Unmarked numbers belong to inactive results.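 How the source made its calls: active means inhibition above about 70% (limit read from the data); inactive means the rest.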
# Target: 14-3-3 protein zeta/delta (Bos taurus) (UniProt P63103)
# Experiment: inhibitors of 14-3-3 zeta/Bad binding, primary screen, biochemical, TR-FRET, bovine 14-3-3 zeta (AID 781);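 further: 0% = full 14-3-3 plus peptide FRET controls and 100% = background without 14-3-3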
# Conditions: TR-FRET 14-3-3zeta/Dy647-pBad peptide displacement, 1 h; at 21.7 µM; hits give high values
# Sequence of 14-3-3 protein zeta/delta (Bos taurus) (P63103 whole entry, looked up): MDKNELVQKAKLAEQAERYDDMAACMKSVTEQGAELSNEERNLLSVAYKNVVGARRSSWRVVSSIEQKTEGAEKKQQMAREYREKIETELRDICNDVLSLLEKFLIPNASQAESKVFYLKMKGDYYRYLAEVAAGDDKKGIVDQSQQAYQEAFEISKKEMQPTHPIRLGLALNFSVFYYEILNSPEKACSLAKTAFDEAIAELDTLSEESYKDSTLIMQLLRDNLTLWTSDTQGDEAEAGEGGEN
row,SMILES,inhibition
1,Cc1csc(NC(=O)CN2CCCCCC2)n1,79.5% (active)
2,O=S(=O)(NCC1CCCO1)c1ccc2ccccc2c1 (configuration not stated),2.47%
3,CN(C)C(=O)c1coc2nc3ccccc3nc12,1.09%
4,COC(=O)c1c(NC(=O)c2c(Cl)cnn2C)sc(C)c1C,-11.9%
5,COc1ccc(-c2c(C(C)=O)c(C)nc3sc4c(=O)n(-c5ccc(C)cc5)nnc4c23)cc1,81.2% (active)
6,COc1ccc(Br)cc1CN1CCN(C(=O)c2cccc(OC)c2OC)CC1,81.3% (active)
7,COc1ccccc1CNC(=O)C1CCN(S(C)(=O)=O)CC1,74% (active)
8,CNC(=O)NC(=O)CSc1nnc(-c2ccc(F)cc2)n1CC1CCCO1 (configuration not stated),-19.5%
9,CC(CN1CCOCC1)c1ccccc1 (configuration not stated),71.2% (active)
10,O=C1c2ccccc2NC(c2ccccn2)N1NS(=O)(=O)c1ccccc1 (configuration not stated),5.35%
11,Fc1ccccc1/C=N/n1c(-c2cccnc2)n[nH]c1=S,0.38%
12,COc1cccc(OC)c1OCCN1CCN(C(=O)c2ccco2)CC1,24.8%
13,Cc1cc(NC(=O)CSc2nc(C(C)C)nc3sc4c(c23)CCC(C)C4)no1 (configuration not stated),2.28%
14,Cc1ccc2nc(NCCCNC(=O)c3cnccn3)c(C#N)cc2c1,70.8% (active)
15,Brc1ccc2c(c1)[C@H]1OCC[C@H]1[C@@H](c1cccs1)N2,4.8%
16,COc1ccc(CNC(=O)C2CCN(S(C)(=O)=O)CC2)cc1,-4.78%
17,CS(=O)(=O)c1ccc2nc(NC(=O)CN3CCCCCC3)sc2c1,66.8%
18,O=C(Nc1ccc(Cl)cn1)c1ccc2c(c1)OCCO2,7.42%
19,CN(C)CCNC(=O)Cc1ccc([N+](=O)[O-])cc1,-6.79%
20,CCOC(=O)N1CCN(CC(=O)c2c(C)[nH]c3ccccc23)CC1,-1.72%
21,CCOC(=O)C1CCN(S(=O)(=O)c2cc(F)ccc2OC)CC1,-7.19%
22,O=S1(=O)C=C(SCCN2CCCC2)c2ccccc21,71.3% (active)
23,CCOC(=O)N1CCN(CC(=O)n2c(C)c(C)c3ccccc32)CC1,71.6% (active)

row,SMILES,inhibition
1,Cc1ccc2nc(SCc3cn4c(C)cc(C)nc4n3)[nH]c2c1,-0.6%
2,COC(=O)COc1ccc(C2NC(=O)NC(C)=C2C(=O)NCc2ccccc2)cc1OC (configuration not stated),-4.82%
3,CCOc1ccc(C(=O)N(Cc2ccc(N(C)C)cc2)C2CCS(=O)(=O)C2)cc1 (configuration not stated),-6.02%
4,c1ccc(C2CNCc3c2ccc2ccccc32)cc1 (configuration not stated),-8.65%
5,S=c1[nH]nc(-c2cc(-c3ccccc3)n[nH]2)n1/N=C/c1c2ccccc2cc2ccccc12,77.8% (active)
6,CC(C)Nc1nnc(SCC(=O)/C=C2\N(C)c3ccccc3C2(C)C)s1,0.42%
7,O=C(CCc1ccccc1)NCc1cccnc1,-1.29%
8,COc1ccc(-c2csc(NC(=O)c3ccc(N4C(=O)CCC4=O)cc3)n2)cc1OC,-4.66%
9,Oc1c(Cl)cc(Cl)c(Cl)c1Cc1c(O)c(Cl)cc(Cl)c1Cl,82.8% (active)
10,CCC(=O)c1ccc(OCC(=O)Nc2ccc3nc(C)sc3c2)cc1,4.78%
11,O=C(CN1CCCCC1)Nc1ccccc1Cl,-5.94%
12,COc1ccc(NC(=S)N2CCc3cc(OC)c(OC)cc3C2)cc1,-0.16%
13,CC1CCN(C(=S)NC2CC3CCC2C3)CC1 (configuration not stated),-3%
14,N#Cc1ccc(C(=O)Nc2nc(-c3cccs3)c(C(=O)C(F)(F)F)s2)cc1,3.51%
15,CCOc1ccc(S(=O)(=O)NCC2CCCO2)cc1 (configuration not stated),90.7% (active)
16,Fc1ccccc1COc1ccccc1CNCc1ccncc1,75.9% (active)
17,Oc1ccc2ccccc2c1C=Nc1ccccc1,4.91%
18,O=C(Nc1ccncc1)c1cc(-c2ccccn2)nc2ccc(Br)cc12,44.9%
19,CC(C)Cn1c(N)c(C(=O)NCc2cccs2)c2nc3ccccc3nc21,6.16%
20,Cc1cc(NC(=O)c2cnn3cccnc23)n(-c2ccccc2)n1,7.08%
21,O=C(Nc1ccccc1)N1CCN(C(=O)Nc2ccccc2)CC1,-1.69%
22,O=c1[nH]c(=S)[nH]c2[nH]c(=S)[nH]c12,73.3% (active)
23,COc1ccccc1/C=C/C=N/NC(=O)CN1CCN(Cc2ccccc2)CC1,-5.86%

row,SMILES,inhibition
1,O=[N+]([O-])c1cc(Cl)cc(/C=N/NC(=S)Nc2cc(S(=O)(=O)N3CCOCC3)ccc2Cl)c1O,50.2%
2,CC(C)C(=O)NCc1cc(-c2ccc(Cl)cc2)no1,9.14%
3,Cc1cc([N+](=O)[O-])nn1CCCC(=O)Nc1cccnc1Cl,-8.44%
4,COc1ccc(C(=O)O/N=C(\N)Cc2ccc(Cl)cc2Cl)cc1OC,-16.2%
5,Fc1ccc(N2CCN(Cc3cnc(Oc4ccc(Br)cc4)s3)CC2)cc1,-11.7%
6,Cc1ccsc1/C=N/NC(=O)Cc1cc(=O)[nH][nH]1,-22.4%
7,CC1(C)OC(=O)C(=CNC(CO)C(=O)O)C(=O)O1 (configuration not stated),12.2%
8,COCn1c(COc2ccccc2)nc2ccccc21,0.06%
9,O=C(c1ccco1)N1CCN(CCOc2ccccc2)CC1,-0.94%
10,Cn1nnnc1SCc1cc(=O)[nH]c2ccccc12,8.32%
11,CCN(c1ccccc1)S(=O)(=O)c1ccc(N)cc1,71.9% (active)
12,CCOC(=O)N1CCN(C(=O)Cn2cnc3ccccc3c2=O)CC1,-7.01%
13,CCOC(=O)C1CCN(C(=O)/C=C/c2cc(OC)c(OC)c(OC)c2)CC1,-11.5%
14,Cc1onc(-c2ccccc2)c1C(=O)N=C(N)c1ccc(Cl)cc1,-6.58%
15,CN(C)N=Nc1ccc2nc[nH]c2c1,-55.4%
16,Oc1ccccc1N1CCN(c2ncnc3sc(-c4ccccc4)cc23)CC1,-3.44%
17,O=Cc1ccc(OCc2cn3ccccc3n2)cc1,-3.57%
18,COc1ccc(OCc2ccc(-c3nc4ccccc4c(=O)n3N)o2)cc1,-11.1%
19,C/C=C(/C)C(=O)Nc1cccc(C2=NOC3(C2)C[C@@H](C(N)=O)N(C(=O)C2(C)CC2)C3)c1 (some centres not stated),-2.68%
20,CN(CC(=O)N1CCN(c2ccccc2)CC1)S(=O)(=O)c1cccs1,-17.7%
21,COCCCNC(=S)N(Cc1ccccc1)Cc1ccc(F)cc1,-1.09%
